# Results as given in PubChem BioAssay AID1578 (Sanford-Burnham Center for Chemical Genomics, 2009).
# Out of some 290,000 compounds screened, about 3,000 (1%) were called active. Many of the other results were omitted from the sample, so actives are more common in it than they were. A number with no mark means an inactive call. Rule as the data show it: active = inhibition mostly above about 36% (no sharp cut-off); inactive = mostly below about 34%.
# Assay: NOD1 signaling inhibitors, primary screen, cell-based, luminescence, uHTS (AID 1578);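 also: HEK-293T reporter cells stimulated with the NOD1 agonist gamma-tri-DAP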
# Settings: NOD1-driven NF-kB luciferase reporter cells, at 4 µM, active compounds read high
row,Structure (SMILES),inhibition
1,COc1cc(/C=C2\CCOC2=O)cc(OC)c1OC,-9.9%
2,CCN(CC)S(=O)(=O)c1cccc(C(=O)N/N=C/c2ccc(N3CCOCC3)cc2)c1,-29.1%
3,Cc1nn(CC(=O)N2CCC(C(N)=O)CC2)c(=O)c2nn(-c3ccccc3)c(C)c12,-5.3%
4,COc1ccc(CCNC(=O)C2CCN(S(=O)(=O)c3ccc4c(c3)oc(=O)n4C)CC2)cc1OC,-10.7%
5,O=C(O)c1cc(=O)n(Cc2ccccc2)c(=O)[nH]1,-11.6%
6,Cc1cc(C)cc(-n2ncc3c2CCCC3NC(=O)C2(C(N)=O)CC2)c1 (stereo unspecified),-11.6%
7,CCCNC(=S)NC1CC2CCC(C1)N2Cc1ccccc1 (stereo unspecified),0.5%
8,Cn1nnnc1SCC(=O)N1CCN(C(=O)c2ccco2)CC1,-32.2%
9,O=c1c(-c2ccc(Cl)cc2)c[nH]n1-c1ccccc1,-5.7%
10,CC(=O)Nc1nc(-c2cccc3ccccc23)cs1,-32.8%
11,N#C/C(=N\Nc1ccc(Cl)cc1)C(=O)c1ccccc1,66.9%
12,O=S(=O)(O)c1nc2ccccc2n1Cc1ccccc1,82.8% (active)
13,CC(C)N(c1ccccc1)c1ccc(NC(=S)NCCN(C)C)cc1,-23.3%
14,Cc1c(C(=O)N2CCOCC2)sc(NC(=O)c2ccc([N+](=O)[O-])cc2)c1C#N,-2.6%
15,CCOc1ccccc1NC(=O)CSc1nc2c(c(=O)n1C)SC(C)C2 (stereo unspecified),-16.7%
16,CC1=Cc2ccccc2C(C#N)N1C(=O)c1ccccc1 (stereo unspecified),31.4%
17,COc1ccc(C(CC(=O)c2ccc(C)cc2)C(C#N)C#N)cc1OC (stereo unspecified),80.7% (active)
18,Cc1cccc(NC(=S)NNC(=S)NC2CCCCC2)c1C,-15.3%
19,CCCCCCCN(C(=O)CCl)c1cccc(C)c1,57.4% (active)
20,C1=Nc2c(Nc3ccccc3)ncnc2Oc2ccccc21,-21%
21,O=C(Cc1ccc(Br)c2ccccc12)N/N=C/c1ccccn1,7.4%
22,COc1ccc(C=O)cc1Cn1ccnc1C,62.6% (active)
23,CCCCCCC(=O)Nc1ccc(Cl)cn1,-24.4%
24,Cc1ccc(NC(=O)N(Cc2nc3ccccc3c(=O)[nH]2)Cc2cccs2)cc1,-2.2%
25,CCOC(=O)c1cc2c(ccn2C)n1CC(=O)N1C(C)CCCC1C (stereo unspecified),5.8%
26,Cc1cccc2c(=O)cc(C(F)(F)F)[nH]c12,1.3%
